Each structure is given as a SMILES string.

The subject of the first test is Plasmodium falciparum. As to the kind of experiment: GSK_TCMDC: Inhibition of Plasmodium falciparum 3D7 in whole red blood cells, using parasite LDH activity as an index of growth. Test compounds present at 2uM. Type of test: functional.
By Inhibition is commonly meant the percentage by which the read-out fell short of the control. Low values mean a response near the control, high ones a response far below the control. `O=C(Cc1cccc2ccccc12)N1CCc2cc3nccc(N4CCN5CCC[C@H]5C4)c3cc21` gave an Inhibition of 100%.

Take `CC(C)CNCc1ccc(-c2cccc(CN(CCN(C)C)C(=O)NCCc3ccccc3)c2)cc1.O=C(O)C(F)(F)F`: the Inhibition turned out to be 91%.

On to `N#CC(c1ccc(Br)cc1)c1ccc2c(C(F)(F)F)cc(C(F)(F)F)nc2n1` (stereo not given), for which the Inhibition is 100%.

Regarding `COc1cc(F)c2ncc(C#N)c(CCN3CCC(NCc4ccc5c(c4)OCCO5)CC3)c2c1.Cl`, the Inhibition is 97%.

As for `CS(=O)(=O)O.FC(F)(F)COc1ccc(CNCCCCCCNCc2ccc(OCC(F)(F)F)c3ccccc23)c2ccccc12`, the Inhibition was determined as 100%.

The compound `COc1cc2nc(NCCN3CCOCC3)n3nc(-c4ccccc4)nc3c2cc1OC` yielded an Inhibition of 96%.

`O=C(Nc1nccs1)c1cn(-c2ccccc2)nc1-c1ccc(Cl)s1` yielded an Inhibition of 96%.

Regarding `COc1ccc2nccc([C@@H](O)CN3CCC(NCCOc4ccccc4C(F)(F)F)CC3)c2c1.O=C(O)C(=O)O`, the Inhibition turned out to be 98%.

`COc1ccc(Nc2nccc(-c3ccc(NC(=O)c4cc5cc(F)ccc5[nH]4)cc3)n2)cc1` returned an Inhibition of 91%.

The compound `O=C(CN1CCN(S(=O)(=O)C=Cc2ccccc2)CC1)Nc1cc(C(F)(F)F)ccc1Cl` showed an Inhibition of 96%.

With `S=C(NCCCCCN1CCC(c2c[nH]c3ccccc23)CC1)Nc1cc(Cl)cc(Cl)c1`, the Inhibition worked out at 100%.

On to `c1nc(CCNc2nc(Nc3ccc4c(c3)OCO4)nc(NC3CCCC3)n2)c[nH]1`, for which the Inhibition was determined as 80%.

The compound `COc1ccc2c(=O)ccn(CCN3CCC(NCc4ccc5c(n4)NC(=O)CS5)CC3)c2c1.Cl` displayed an Inhibition of 98%.

In the case of `CCNc1c2ccc(Cl)cc2nc2ccc(OC)cc12.Cl`, the Inhibition was found to be 99%.

For the compound `Cc1c(C(=O)C2CC2CN2CCC(N3CCCC3)CC2)sc2ccccc12` (stereo not given), the Inhibition was 94%.

`CC(C)CN(c1nc(C(=O)NNC(=O)[C@H](CC2CC2)NC(=O)c2cc3cc(OCCN(C)C)ccc3o2)cs1)C1CC1` returned an Inhibition of 87%.

Turning to `O=C(Nc1ccc2c(c1)CCN2C1CCN(Cc2csc3ccccc23)C1)c1ccco1` (stereo not given), the Inhibition came out at 95%.

`Cc1cccc2nc(-c3ccc(-c4ccc(CNCC5CCCO5)cc4)s3)[nH]c12.O=C(O)C(F)(F)F` (stereo not given) came in with an Inhibition of 100%.

Consider `Cl.N#Cc1ccc2c(c1)CCN(CCC1CCC(NC(=O)c3cccc(-c4ccc(F)cc4)c3)CC1)CC2` (stereo not given), for which the Inhibition came to 92%.

As to `Cl.Fc1cccc(COc2ccc(Nc3ncnc4ccc(-c5nnc(C(F)(F)F)o5)cc34)cc2Cl)c1`, the Inhibition came out at 100%.

Turning to `Br.CC1CCC2(CC1)N=C(N)N=C(N)N2OCc1ccc(Br)c2ccccc12` (stereo not given), the Inhibition is on record as 96%.

In turn, `Nc1nc(N)c2c(ccc3c2ccn3Cc2ccc(Cl)cc2)n1` showed an Inhibition of 100%.

`O=C(Nc1ccc(Cl)cc1)c1ccc(CN2CCCN(Cc3ccsc3)CC2)cc1.O=C(O)C(F)(F)F` came in with an Inhibition of 88%.

In the case of `CCOC(=O)C1=C(C)NC(Cn2ccnc2)=C(C(=O)OCC)C1c1ccc(C(C)(C)C)cc1.Cl` (stereo not given), the Inhibition is given as 100%.

As for `O=C(O)C(F)(F)F.O=[N+]([O-])c1cnc(Nc2ccccc2O)nc1Nc1ccccc1O`, the Inhibition is recorded as 98%.

As to `Cc1cc(CNCCCCCNCc2cccc([N+](=O)[O-])c2)ccc1O`, the Inhibition is listed as 98%.

For the compound `CCc1n[nH]c(C(=O)NC2CCN(CC3(c4ccc(OC)cc4)CCCCC3)CC2)c1C`, the Inhibition came out at 90%.

Take `c1ccc(-c2cc(NCc3cccc4ccccc34)c3[nH]ncc3n2)cc1`: the Inhibition is reported as 93%.

Consider `Cc1cc(CNCCCCCNCc2ccc(Cl)cc2)ccc1O`, for which the Inhibition is given as 98%.

`O=C(Nc1cccnc1)c1cn(-c2ccccc2)nc1-c1cccs1` came in with an Inhibition of 99%.

Compound `O=C(NC1CCCCC1)N(Cc1cccc(-c2ccc(CNCc3ccc4c(c3)OCO4)cc2)c1)C1CCN(Cc2ccccc2)CC1.O=C(O)C(F)(F)F` had an Inhibition of 92%.

For `CC1(C)CCCN(Cc2c(O)ccc3c(O)c(-c4nc5ccccc5s4)c(=N)oc23)C1`, the Inhibition worked out at 100%.

`O=C1Nc2cccc3c2C1(CCCCN1CCC(c2c[nH]c4cc(C(F)(F)F)ccc24)CC1)CCC3` (stereo not given) gave an Inhibition of 99%.

In the case of `CN(CCc1ccccn1)c1cccc2c1nc(-c1cccnc1)n2CCNCc1ccccc1.O=C(O)C(F)(F)F`, the Inhibition amounted to 90%.

Regarding `CNC(=O)NC1=NC(C)(C)N(OCc2ccc(Cl)c(Cl)c2)C(NC(=O)NC)=N1`, the Inhibition is on record as 99%.

Compound `CC[C@H](C)CNC(=O)c1ccnc(-c2ccc(CNCCCc3ccccc3)cc2)c1.O=C(O)C(F)(F)F` registered an Inhibition of 100%.

`CCC(ON1C(N)=NC(N)=NC1(C)C)c1ccccc1` (stereo not given): the Inhibition is recorded as 96%.

In turn, `COc1cc(Cc2cnc(N)nc2N)cc(OCCCCC2SC(=O)NC2=O)c1OC` (stereo not given) gave an Inhibition of 94%.

Consider `CCNc1cc(C(=O)N[C@@H](Cc2ccccc2)[C@H](O)CNC2CCC(C(C)(C)C)CC2)cc(N2CCCC2=O)c1` (stereo not given in full), for which the Inhibition turned out to be 98%.

With `COc1ccc(CCNc2nc(NCCc3cnc[nH]3)nc(NCc3cccc4ccccc34)n2)cc1OC`, the Inhibition amounted to 98%.

In the next test the test system is Plasmodium falciparum. As to the kind of experiment: GSK_TCMDC: Inhibition of Plasmodium falciparum Dd2 in whole red blood cells, using parasite LDH activity as an index of growth. Test compounds present at 2uM. Format: functional.
For the compound `O=C(Cc1cccc2ccccc12)N1CCc2cc3nccc(N4CCN5CCC[C@H]5C4)c3cc21`, the Inhibition was 99%.

The compound `CC(C)CNCc1ccc(-c2cccc(CN(CCN(C)C)C(=O)NCCc3ccccc3)c2)cc1.O=C(O)C(F)(F)F` had an Inhibition of 37%.

Consider `N#CC(c1ccc(Br)cc1)c1ccc2c(C(F)(F)F)cc(C(F)(F)F)nc2n1` (stereo not given), for which the Inhibition is 98%.

As to `COc1cc(F)c2ncc(C#N)c(CCN3CCC(NCc4ccc5c(c4)OCCO5)CC3)c2c1.Cl`, the Inhibition amounted to 59%.

In the case of `CS(=O)(=O)O.FC(F)(F)COc1ccc(CNCCCCCCNCc2ccc(OCC(F)(F)F)c3ccccc23)c2ccccc12`, the Inhibition is listed as 93%.

`COc1cc2nc(NCCN3CCOCC3)n3nc(-c4ccccc4)nc3c2cc1OC` had an Inhibition of 98%.

Take `O=C(Nc1nccs1)c1cn(-c2ccccc2)nc1-c1ccc(Cl)s1`: the Inhibition is 18%.

Compound `COc1ccc2nccc([C@@H](O)CN3CCC(NCCOc4ccccc4C(F)(F)F)CC3)c2c1.O=C(O)C(=O)O` registered an Inhibition of 95%.

For `COc1ccc(Nc2nccc(-c3ccc(NC(=O)c4cc5cc(F)ccc5[nH]4)cc3)n2)cc1`, the Inhibition turned out to be 26%.

As to `O=C(CN1CCN(S(=O)(=O)C=Cc2ccccc2)CC1)Nc1cc(C(F)(F)F)ccc1Cl`, the Inhibition was 63%.

With `S=C(NCCCCCN1CCC(c2c[nH]c3ccccc23)CC1)Nc1cc(Cl)cc(Cl)c1`, the Inhibition was determined as 35%.

On to `c1nc(CCNc2nc(Nc3ccc4c(c3)OCO4)nc(NC3CCCC3)n2)c[nH]1`, for which the Inhibition is listed as 0%.

Compound `COc1ccc2c(=O)ccn(CCN3CCC(NCc4ccc5c(n4)NC(=O)CS5)CC3)c2c1.Cl` yielded an Inhibition of 99%.

Regarding `CCNc1c2ccc(Cl)cc2nc2ccc(OC)cc12.Cl`, the Inhibition is 100%.

On to `Cc1c(C(=O)C2CC2CN2CCC(N3CCCC3)CC2)sc2ccccc12` (stereo not given), for which the Inhibition stood at 9%.

In turn, `CC(C)CN(c1nc(C(=O)NNC(=O)[C@H](CC2CC2)NC(=O)c2cc3cc(OCCN(C)C)ccc3o2)cs1)C1CC1` returned an Inhibition of 97%.

Compound `O=C(Nc1ccc2c(c1)CCN2C1CCN(Cc2csc3ccccc23)C1)c1ccco1` (stereo not given) showed an Inhibition of 95%.

In turn, `Cc1cccc2nc(-c3ccc(-c4ccc(CNCC5CCCO5)cc4)s3)[nH]c12.O=C(O)C(F)(F)F` (stereo not given) came in with an Inhibition of 96%.

Compound `Cl.N#Cc1ccc2c(c1)CCN(CCC1CCC(NC(=O)c3cccc(-c4ccc(F)cc4)c3)CC1)CC2` (stereo not given) gave an Inhibition of 10%.

`Cl.Fc1cccc(COc2ccc(Nc3ncnc4ccc(-c5nnc(C(F)(F)F)o5)cc34)cc2Cl)c1` displayed an Inhibition of 77%.

As to `Br.CC1CCC2(CC1)N=C(N)N=C(N)N2OCc1ccc(Br)c2ccccc12` (stereo not given), the Inhibition was found to be 40%.

Regarding `Nc1nc(N)c2c(ccc3c2ccn3Cc2ccc(Cl)cc2)n1`, the Inhibition was found to be 99%.

In the case of `O=C(Nc1ccc(Cl)cc1)c1ccc(CN2CCCN(Cc3ccsc3)CC2)cc1.O=C(O)C(F)(F)F`, the Inhibition came to 1%.

Turning to `CCOC(=O)C1=C(C)NC(Cn2ccnc2)=C(C(=O)OCC)C1c1ccc(C(C)(C)C)cc1.Cl` (stereo not given), the Inhibition is reported as 33%.

In turn, `O=C(O)C(F)(F)F.O=[N+]([O-])c1cnc(Nc2ccccc2O)nc1Nc1ccccc1O` registered an Inhibition of 80%.

As for `Cc1cc(CNCCCCCNCc2cccc([N+](=O)[O-])c2)ccc1O`, the Inhibition is 0%.

Compound `CCc1n[nH]c(C(=O)NC2CCN(CC3(c4ccc(OC)cc4)CCCCC3)CC2)c1C` displayed an Inhibition of 90%.

Consider `c1ccc(-c2cc(NCc3cccc4ccccc34)c3[nH]ncc3n2)cc1`, for which the Inhibition is on record as 5%.

As for `Cc1cc(CNCCCCCNCc2ccc(Cl)cc2)ccc1O`, the Inhibition is reported as 0%.

With `O=C(Nc1cccnc1)c1cn(-c2ccccc2)nc1-c1cccs1`, the Inhibition was 61%.

Regarding `O=C(NC1CCCCC1)N(Cc1cccc(-c2ccc(CNCc3ccc4c(c3)OCO4)cc2)c1)C1CCN(Cc2ccccc2)CC1.O=C(O)C(F)(F)F`, the Inhibition is reported as 59%.

`CC1(C)CCCN(Cc2c(O)ccc3c(O)c(-c4nc5ccccc5s4)c(=N)oc23)C1` displayed an Inhibition of 100%.

Take `O=C1Nc2cccc3c2C1(CCCCN1CCC(c2c[nH]c4cc(C(F)(F)F)ccc24)CC1)CCC3` (stereo not given): the Inhibition is recorded as 79%.

Compound `CN(CCc1ccccn1)c1cccc2c1nc(-c1cccnc1)n2CCNCc1ccccc1.O=C(O)C(F)(F)F` gave an Inhibition of 97%.

In turn, `CNC(=O)NC1=NC(C)(C)N(OCc2ccc(Cl)c(Cl)c2)C(NC(=O)NC)=N1` had an Inhibition of 0%.

For the compound `CC[C@H](C)CNC(=O)c1ccnc(-c2ccc(CNCCCc3ccccc3)cc2)c1.O=C(O)C(F)(F)F`, the Inhibition was 84%.

Compound `CCC(ON1C(N)=NC(N)=NC1(C)C)c1ccccc1` (stereo not given) displayed an Inhibition of 0%.

`COc1cc(Cc2cnc(N)nc2N)cc(OCCCCC2SC(=O)NC2=O)c1OC` (stereo not given) registered an Inhibition of 0%.

`CCNc1cc(C(=O)N[C@@H](Cc2ccccc2)[C@H](O)CNC2CCC(C(C)(C)C)CC2)cc(N2CCCC2=O)c1` (stereo not given in full) came in with an Inhibition of 98%.

The compound `COc1ccc(CCNc2nc(NCCc3cnc[nH]3)nc(NCc3cccc4ccccc34)n2)cc1OC` yielded an Inhibition of 16%.

The values above are taken from ChEMBL document CHEMBL1157539, “Thousands of chemical starting points for antimalarial lead identification” (Nature, 2010).
